HP1b chromo inh = blocks HP1-beta chromodomain binding to methylated histone tails; Potency, µM (series often up to 114 µM), for inactives: at the highest dose activity change, negative = inhibition, hits mostly inhibitors; 390,000 tested, 0.56% active; AlphaScreen HP1-beta / biotin-H3K9me3 peptide binding; P83916; also: nearly all actives have a fitted effect of over 70% in size
Target sequence (P83916 whole entry, looked up): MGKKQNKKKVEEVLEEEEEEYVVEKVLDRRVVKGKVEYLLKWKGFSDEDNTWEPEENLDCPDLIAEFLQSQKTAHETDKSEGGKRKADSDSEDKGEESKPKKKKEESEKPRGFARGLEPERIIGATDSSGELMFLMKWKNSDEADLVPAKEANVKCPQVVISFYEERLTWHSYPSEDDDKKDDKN
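AlphaScreen: HP1-beta (50 nM) preformed 30 min with biotin-H3(1-18)K9me3 peptide (50 nM) in PBS pH 7.4, 0.01% Tween-20. Compound added for 30 min at RT, then streptavidin donor/nickel chelate acceptor beads (10 ug/mL) for 30 min.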
JMJD2A Tudor = JMJD2A Tudor domain (human) inhibition | AID 504339 | AlphaScreen JMJD2A-Tudor / H3K4me3 peptide binding | 390,000 tested, 4.4% active | Potency, µM (highest dose often 114 µM), for inactives: top-dose activity change, negative = inhibition, hits mostly inhibitors; also: % is scaled to controls: 0 for no effect and ±100 for the full control effect; nearly all actives have a fitted effect of over 50% in size
L3MBTL1 inh = L3MBTL1 (human) inhibition. AlphaScreen L3MBTL1–H3K9me1 peptide binding. Potency, µM (series often up to 57.1 µM), for the others: top-dose activity, negative = inhibition, most hits filed as inhibitors. 230,000 tested, 0.66% active. AID 485360; also: % is scaled to controls: 0 for no effect and ±100 for the full control effect; nearly all actives have a fitted effect of over 60% in size
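Displacement of a biotinylated histone H3(1-15) peptide monomethylated at Lys9 (75 nM) from L3MBTL1 (50 nM) was measured by AlphaScreen after a 30 min room-temperature compound incubation; cefsulodin titration served as intraplate control.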
G9a inh = G9a (human) methyltransferase inhibition. Q96KQ7. G9a H3K9 monomethylation, AlphaScreen, 2 h. 350,000 tested, 8.8% active. Potency, µM (doses to about 102 µM), for the others: top-dose activity, negative = inhibition, actives largely listed as inhibitors; also: % is scaled to controls: 0 for no effect and ±100 for the full control effect; nearly all actives have a fitted effect of over 75% in size
Target sequence (Q96KQ7 913-1193 limits assumed): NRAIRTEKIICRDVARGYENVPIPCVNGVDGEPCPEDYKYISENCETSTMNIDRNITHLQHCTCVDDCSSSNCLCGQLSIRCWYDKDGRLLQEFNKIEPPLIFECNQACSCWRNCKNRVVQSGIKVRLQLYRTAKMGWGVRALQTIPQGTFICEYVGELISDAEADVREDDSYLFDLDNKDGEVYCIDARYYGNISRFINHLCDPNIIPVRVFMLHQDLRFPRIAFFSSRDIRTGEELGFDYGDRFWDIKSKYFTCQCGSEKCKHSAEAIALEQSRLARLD
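AlphaScreen read-out: biotin-H3K9 peptide (500 nM) methylation by 20 nM enzyme with 20 uM SAM, 2 h at room temperature after 15 min compound preincubation; anti-monomethyl H3K9 antibody plus donor/acceptor beads, 10 min dark.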
BAZ2B inh = BAZ2B (human) inhibition; Q9UIF8; AlphaScreen BAZ2B-H3K14Ac peptide displacement; Potency, µM (titrated, usually from 114 µM), without a hit: top-dose activity change, negative = inhibition, hits mostly inhibitors; 360,000 tested, 4.4% active; AID 504333; also: % is scaled to controls: 0 for no effect and ±100 for the full control effect; nearly all actives have a fitted effect of over 60% in size
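In this displacement format the biotinylated H3(5-23) peptide acetylated at Lys14 serves as ligand at 50 nM, with BAZ2B at 50 nM in PBS pH 7.4 containing 0.01% Tween-20. Donor and acceptor beads are 10 ug/mL final.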
Active calls of the source: *; ? = inconclusive; . = no result shown; [ ] = another dose, or the depositor's remark. This is a sample that favours compounds with a hit; in the whole collection about 11% have one here. Calls follow the shape of the dose curve; as a rule, active = well fitted inhibition curve with a large enough effect; inconclusive = small, poorly fitted or top-dose-only effect; inactive = no such curve, though single readings can be large or run the other way. Potency is read from the fitted curve at half-maximal effect.

SMILES	HP1b chromo inh	JMJD2A Tudor	L3MBTL1 inh	G9a inh	BAZ2B inh
CC(=O)Nc1nc2n(n1)C(c1ccccc1)C=C(c1ccccc1)N2 (configuration not stated)	40%	89µM*	-7%	?	79µM*
CCOC(=O)C1CCCN(CC(O)COc2ccccc2C(C)=O)C1 (configuration not stated)	6%	-18%	.	?	-4%
O=C(CSc1nc2ccccc2s1)NNC(=S)Nc1ccccc1	5%	-14%	-14%	3.5µM*	1%
Cc1ccc2c(c1)c(C)cc(=O)n2CCC(=O)O	-16%	89µM*	?	?	50µM*
C=CCN1C(=O)/C(=C2/C(=O)N(CC(=O)O)c3ccccc32)S/C1=N/c1nccs1	.	.	7.9µM*	1%[2.33 µM]	13µM*
COc1ccc(OCC(=O)N2CCc3c([nH]c4ccccc34)C2c2ccccn2)cc1 (configuration not stated)	-13%	56µM*	-22%	?	?
O=C(Cn1ncc2c3ccccc3n(Cc3cccc(Cl)c3)c2c1=O)N1CCCCCC1	14%	-34%	.	-23%[59 µM]	-18%
Cc1nn(-c2ccccc2)c2c1C(c1ccccc1)C(C#N)=C(N)O2 (configuration not stated)	-8%	-15%[11.4 µM]	-6%	?	?
Cc1ccc(-c2nc3c4ccccc4n(CC(=O)N4CCN(c5ccccc5F)CC4)c(=O)n3n2)cc1	10%	-12%	.	6%[59 µM]	-1%
Cc1cccc(N2CCN(c3ccc4cc(S(=O)(=O)N5CCC(C)CC5)ccc4n3)CC2)c1C	47%	11%	.	?	-28%
C/C(=N/Nc1nc(-c2ccccc2)cc(-c2ccccc2)n1)c1ccc(N)cc1	.	.	-16%	11µM*	?
CCN1CCN(c2cc(C)c3cc(NC(=S)N(CC)CC)ccc3n2)CC1	1%[57 µM]	?	.	35µM*	?
c1nc(SSc2ncnc3nc[nH]c23)c2[nH]cnc2n1	?	0.79µM*	.	.	.
CCN(CC)CCC(c1cc(OC)c(OC)c(OC)c1)c1c(OC)cc(OC)c2c1OC(=O)CC2c1ccc(N(C)C)cc1 (configuration not stated)	-33%	32µM*	.	.	.
Nc1nc(NCc2ccc(Cl)c(Cl)c2)c2[nH]cnc2n1	27%	-26%	.	.	.
Cc1ccc(C)c(NC(=O)C(=O)NCCc2csc(-c3ccc(C(F)(F)F)cc3)n2)c1	17%[57 µM]	-4%	.	21%[59 µM]	2%
COC(=O)C1(CO)NC(c2cccs2)C2C(=O)N(c3ccccc3)C(=O)C21 (configuration not stated)	-11%	-30%[57.1 µM]	8%	-8%	9%
C=CCn1c(-c2sc3nc(C)cc(C)c3c2N)n[nH]c1=S	52%	40µM*	-7%	7.9µM*	-17%
Cc1cccc(Cn2cc(C(=O)Nc3ccc(S(N)(=O)=O)cc3)ccc2=O)c1	36%[57 µM]	1%	.	4%[59 µM]	1%
COC(=O)C1=C(C)NC(C)=C(C(=O)O[C@@H]2CCCN(Cc3ccccc3)C2)[C@@H]1c1cccc([N+](=O)[O-])c1	?	45µM*	.	.	.
Cc1[nH][nH]c(=O)c1N=Nc1ccc(S(N)(=O)=O)cc1	20%	-6%	.	.	.
O=C(CO/N=C/c1ccc(OC(F)F)cc1)N1CCc2ccccc21	22%	-10%	-7%	-1%[59 µM]	7%
CN(C(=O)Nc1ccccc1)C1CCS(=O)(=O)C1 (configuration not stated)	25%	11%	6%	16%[59 µM]	1%
CCc1ccc(OCC(=O)N/N=C2\CC(=O)c3ccccc32)cc1	.	.	.	13µM*	-29%
CN(C)c1ccc(P(=O)(COc2ccc([N+](=O)[O-])cc2)c2ccc(N(C)C)cc2)cc1	?	22µM*	-41%	.	25µM*
SMILES	HP1b chromo inh	JMJD2A Tudor	L3MBTL1 inh	G9a inh	BAZ2B inh
COc1ccc(Nc2nc(C)nc3c2nnn3Cc2ccccc2)cc1OC	14%	3%	-7%	-2%[59 µM]	13%
Cc1ccc(C)c(NC(=O)c2ccc(CN3CC(=O)N4CCCCC4C3=O)cc2)c1 (configuration not stated)	32%	-6%	.	-13%[59 µM]	1%
CCC(=O)N1CCc2cc(S(=O)(=O)NC(Cc3ccccc3)C(=O)Nc3ccc(C)cc3)ccc21 (configuration not stated)	52%	-8%	.	-3%[59 µM]	.
CC(C)(C)NC(=O)[C@@H]1CN(Cc2cccnc2)CCN1C[C@@H](O)C[C@@H](Cc1ccccc1)C(=O)N[C@H]1c2ccccc2C[C@H]1O	8%	89µM*	.	.	.
CCCN(Cc1cc2cccc(C)c2[nH]c1=O)C(=O)c1cccc(Cl)c1	3%	-28%	.	-10%[59 µM]	-4%
COc1cccc(NC(=O)C(NCC2CCCCC2)c2ccccc2)c1 (configuration not stated)	?	1µM*	.	3.2µM*	?
CCS(=O)(=O)N1Cc2ccccc2CC1C(=O)NC(C)C12CC3CC(CC(C3)C1)C2 (configuration not stated)	26%	-7%	.	14µM*	-7%
COc1ccc(C2=NN(C(=O)CCC(=O)O)C(c3ccc([N+](=O)[O-])cc3)C2)cc1 (configuration not stated)	13%	-12%	10%	40µM*	-2%
COc1cc(F)c(S(=O)(=O)N2CCN(S(=O)(=O)c3ccc(N)cc3)CC2)c(F)c1	.	-6%	.	.	.
CCCCn1c(N)c(N(CCC(C)C)C(=O)C2CCCN(C(=O)c3ccc(Cl)cc3)C2)c(=O)[nH]c1=O (configuration not stated)	37%	?	-3%	40µM*	11%
CC(C)(C)CC(=O)Nc1nnc(SCC(=O)N2CCCCC2)s1	21%	8%	.	17%	2%
O=C(CC(Sc1ccc(Br)cc1)C(=O)O)c1ccc(Br)cc1 (configuration not stated)	.	.	.	25µM*	1%
O=C(CSc1ncccn1)NC1CCS(=O)(=O)C1 (configuration not stated)	27%	-9%	.	29%	-10%
CCOC(=O)/C(C#N)=C/c1c(N2CCN(c3ccc(OC)cc3)CC2)nc2c(C)cccn2c1=O	?	?	.	8.9µM*	8.9µM*
CC(C)[C@@H]1NC(=O)c2cc([N+](=O)[O-])cc(F)c2NCCC[C@@H](C(N)=O)NC(=O)[C@H](CO)NC1=O	.	.	0%	40µM*	?
COc1cccc(CN2C(=O)c3ccccc3Sc3ccc(C(=O)OCc4ccco4)cc32)c1	12%[57 µM]	-26%	.	2%[59 µM]	-20%
Cc1ccc(C)c(OCC(=O)Nc2nonc2NC(=O)COc2cc(C)ccc2C)c1	33%	-23%	.	16µM*	?
Cn1c(-c2nonc2N)nc2ccccc21	46%	9%	1%	40µM*	-27%
c1coc(-c2ncc[nH]2)c1	12%	-18%	-4%	?	?
CCC1=Nc2cc(C(=O)N3CCCCC3)ccc2Sc2ccc(C)cc21	0%	?	.	?	-32%
O=C(Nc1nnc(-c2ccc(Br)cc2)o1)c1ccco1	44%	?	16%	-23%	79µM*
CCC(C(=O)NC1CCCC1)N(C(=O)Cn1nnc(-c2ccc(C)o2)n1)c1ccc(OC)cc1 (configuration not stated)	11%	-11%	.	6%	3%
Cc1cccc(-n2nnc(-c3nc(-c4ccccc4)no3)c2N)c1C	25%	-1%	.	0%[59 µM]	2%
N#Cc1nc(NCCO)nc(Nc2ccccc2)n1	.	-28%	.	.	.
Cc1ccc(-n2ncc3c2CC(C)(C)CC3NC(=O)C2CCOCC2)cc1 (configuration not stated)	35%	-2%	.	?	-10%
COc1ccc(C2SCCN2C(=S)Nc2ccc(F)cc2)cc1 (configuration not stated)	-14%	3%[57.1 µM]	8%	40µM*	5%
O=C(CSc1nnc(SCc2cccc3ccccc23)s1)c1ccc2c(c1)OCO2	10%	-26%	-3%	?	-26%
O=C1Nc2cc(C(F)(F)F)ccc2N2CCCCC12 (configuration not stated)	49%	0%	.	50µM*	-14%
COc1cccc(C(=O)N(Cc2nc(-c3ccc(Cl)cc3)no2)C(C)C)c1OC	25%	-8%	.	-6%[59 µM]	-15%

Screening results from PubChem BioAssay.
